esBAF inh – Bmi1 luciferase reporter increase in mESCs, primary screen, esBAF inhibitor project, mouse ES cells, Bmi1 luciferase knock-in, single point; reporter increase, % at 12.5 µM; AID 602393, 2012; 350,000 compounds, 2% hits; 24 h; 100% = twice the neutral-well signal; in the data active = activation above about 40%; inconclusive = no clear call, values can overlap the other calls;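 note: a rise in the Bmi1 reporter signal indicates esBAF inhibition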
SMARCA2 activ – SMARCA2 (BRM) function activators, primary screen, cell-based, luminescence, high throughput; MG213 cells, MMTV-luciferase reporter, dexamethasone, overnight; activation, % at 9.1 µM; 370,000 compounds, 1% hits; AID 652017, 2013; in the data active = activation above about 7.8%
HSF1 inhib – HSF1 inhibitors in luciferase reporter cells, primary screen, cell-based, NIH3T3, luminescence; NIH3T3-HGL HSE-luciferase, MG132-induced, luminescence 8 h; stronger effect = lower value; activity change, negative = inhibition, % at 7.5 µM (by protocol); 300,000 compounds, 0.77% hits; AID 2098, 2009;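 active = more than half of replicate wells show activity change below -50%, luminescence cut by over half; inconclusive = some wells, but at most half, below -50%; inactive = no replicate well below -50%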;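 note: luciferase reports HSF-1 transcriptional activity via heat shock element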
HSF1 activator – HSF-1 activators, primary screen, NIH3T3-HGL cells, MG132 stress, luminescence, single point; activation, % at 9 µM; 300,000 compounds, 1.7% hits; NIH3T3-HGL HSF-1 luciferase reporter, 8 h; 100% = twice DMSO control signal;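 active = mean replicate activation of at least 50% with a set share of replicates each reaching 50%; inconclusive = only one of those two conditions met; inactive = mean below 50% and too few replicates reaching it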
MITF TRPM1 HTS – activators of MITF-driven TRPM1 promoter reporter, primary screen, cell-based, SK-MEL-5, luciferase, single point; SK-MEL-5 TRPM1-promoter luciferase, 24 h; % of positive control, neutral wells = 0; activation, % at 12.5 µM; 300,000 compounds, 0.75% hits; AID 588334, 2011;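 active = mean activation of at least 80% with every replicate also reaching 80%; inconclusive = mean reaches 80% but some replicate falls short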
Wnt bcat act – Wnt/beta-catenin pathway activators, primary screen, cell-based, plate reader, single point; 300,000 compounds, 1.2% hits; activation, % at 9.35 µM; AID 743398, 2014; Wnt/beta-catenin reporter cell assay, activator; in the data active = activation above about 30%, passing the limit was not always enough; inconclusive = no clear call, values can overlap the other calls
SMARCA2 act conf – SMARCA2 (BRM) function activators, confirmation, cell-based, luminescence, triplicate. shares compounds with SMARCA2 activ. MG213 cells, MMTV-luciferase with dexamethasone, overnight; MG213 cells expressing E1A, Rb sequestered; DMSO wells 0%, reference activator 100%. activation, % at 9.1 µM. 3,500 compounds, 30% hits. AID 652260, 2013;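 active = activation above its plate's cutoff, the mean activation of tested wells plus 3 SD, cut at about 7.9% in these data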
GAL4-VP16 Luc – GAL4-VP16 luciferase reporter activation, counter-screen for SMARCA2 (BRM) activator project, cell-based, pG5luc, luminescence, high throughput. activation, % at 9.1 µM. HEK293 GAL4-VP16 pG5luc reporter; scaled: DMSO wells 0%, SAHA wells 100%. AID 686939, 2013. shares compounds with SMARCA2 activ. 3,500 compounds, 41% hits;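 active = activation above the solvent-only control well mean plus 3 SD, averaged across control plates, cut at about 5.2% in these data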
Numbers stand for hits; – = inactive; ? = inconclusive; · = no result given; ! = not confirmed by another sample. Hits are enriched below; roughly 4.3% of the tested compounds scored in any of these assays.

SMILES | esBAF inh | SMARCA2 activ | HSF1 inhib | HSF1 activator | MITF TRPM1 HTS | Wnt bcat act | SMARCA2 act conf | GAL4-VP16 Luc
COc1ccc(-c2cn3cc(C(F)(F)F)cc(Cl)c3n2)cc1 | · | 12 | – | – | – | – | – | 11
Cc1nc(Cl)c2c(n1)NC(=O)CO2 | · | 12 | – | – | · | – | – | –
COc1ccc(NC(=O)CCSc2ccc(C)cc2)cc1 | · | – | – | – | – | – | · | ·
CC1CCC(NC(=O)c2nn(C)c(=O)c3ccccc23)CC1 (stereo unspecified) | – | – | · | · | · | – | · | ·
O=C(Cc1cccs1)Nc1ccc(-c2nc3ccccc3[nH]2)cc1 | · | 8.8 | – | ? | – | · | – | 13
O=C(NNC1=C(C(=O)C(F)(F)F)CCC1)c1ccc(Cl)cc1 | · | 14.1 | – | – | – | – | – | –
CCN(CC)Cc1cc(Nc2ccnc3cc(Cl)ccc23)ccc1O | – | 8.2 | – | – | – | – | 20! | –
Cc1noc(C)c1NC(=O)N[C@@H]1CC[C@@H](CC(=O)N2CCCCC2)O[C@@H]1CO | – | · | · | · | · | · | · | ·
CC(C)(C)c1ccc(OCc2ccc(C(=O)NN)o2)cc1 | · | – | – | – | – | – | · | ·
Nc1n[nH]c(-c2ccc(F)cc2)n1 | – | – | – | – | · | – | · | ·
O=C1O[C@@H](c2ccc(O)cc2)Cc2cccc(O)c21 | – | – | · | · | – | – | · | ·
CCN(CC)c1ccc(NC(=O)c2ccc3c(c2)OCO3)cc1 | ? | 10 | – | – | · | – | – | 11
O=C(Cn1nc(-c2ccccc2)ccc1=O)N1CCOCC1 | – | – | – | – | – | – | · | ·
COc1ccc(S(=O)(=O)Nc2ccc3c(c2)C(=O)N([C@H](C)CO)C[C@@H](C)[C@@H](CN(C)Cc2ccncc2)OCCCC[C@@H](C)O3)cc1 | – | · | · | · | · | · | · | ·
COc1ccc(S(=O)(=O)Nc2cccnc2)c(C)c1C | – | – | – | – | · | – | · | ·
NC(=O)c1ccsc1NC(=O)c1ccc(S(=O)(=O)N2CCCC2)cc1 | – | – | – | – | – | – | · | ·
CNC[C@H]1Oc2ccc(NC(=O)NC(C)C)cc2CC(=O)N([C@H](C)CO)C[C@H]1C | – | · | · | · | · | · | · | ·
CC(C)C1N=C2c3ccccc3N=C(SCC(=O)NCCc3ccc(S(N)(=O)=O)cc3)N2C1=O (stereo unspecified) | – | 9.4 | – | – | · | – | – | –
Oc1ccc(/C=N/Nc2nccnc2Cl)cc1 | – | 13 | – | – | – | 47 | – | 7.5
COCCCNC(=O)CSC1=Nc2ccccc2C2=NC(c3ccccc3)C(=O)N12 (stereo unspecified) | – | – | – | – | – | – | · | ·
N=c1c2c(-c3ccccc3)c(-c3ccccc3)n(Cc3ccccc3)c2ncn1CCO | – | 8.7 | – | – | – | – | – | –
CCCNC(=O)N(C)C[C@H]1Oc2cc(-c3ccc(C)cc3)ccc2S(=O)(=O)N([C@@H](C)CO)C[C@H]1C | – | · | · | · | · | · | · | ·
O=C(C[C@H]1CC[C@H]2[C@@H](COC[C@@H](O)CN2Cc2cc(F)ccc2F)O1)NCc1ccccc1 | – | · | · | · | · | · | · | ·
CC(On1c(-c2ccccc2)nc2ccc(Cl)cc21)C(=O)O (stereo unspecified) | · | – | – | – | – | ? | · | ·
CC(=O)Nc1ccc2nc(NC(=O)c3cccs3)sc2c1 | – | 9.1 | – | – | – | – | 8.7 | 9.8
SMILES | esBAF inh | SMARCA2 activ | HSF1 inhib | HSF1 activator | MITF TRPM1 HTS | Wnt bcat act | SMARCA2 act conf | GAL4-VP16 Luc
CCC(CC)c1nnc(NC(=O)c2ccc3c(c2)OCO3)s1 | 57.7 | 10.0 | – | – | – | – | – | 6.6
O=C(Nc1nc(=O)c2ccccc2s1)c1ccccc1 | · | 24 | – | – | – | 39 | – | 9.6
O=C(Nc1nc2ccc(Br)cc2s1)c1ccco1 | – | – | – | – | – | – | · | ·
COc1cccc(NC(=O)CCc2c(C)nn(-c3ccc(N4CCOCC4)nn3)c2C)c1 | – | 10.6 | – | – | – | – | – | –
C[C@@H]1CN([C@@H](C)CO)C(=O)c2cc(C#C[C@@H](C)O)cnc2O[C@H]1CN(C)C(=O)Cc1ccncc1 | – | · | · | · | · | · | · | ·
COCC(=O)Nc1ccc2c(c1)C(=O)N(C)[C@@H]1CC[C@@H](CC(=O)NCc3ccccc3)O[C@@H]1CO2 | – | · | · | · | · | · | · | ·
CCc1cccc(CC)c1NC(=O)CN1C2CCCC1CC(NC(=O)Nc1cccc(OC)c1)C2 (stereo unspecified) | · | 10.7 | – | – | – | – | – | –
O=C(Nc1ccccn1)c1ccc2c(c1)OCCO2 | – | 10.9 | – | – | – | – | – | 6.0
Cc1nn(-c2ccccc2)c(N)c1-c1ccccc1 | 67 | 11 | – | – | 114 | ? | 8.2 | 12
COc1ccccc1CNc1ncnc2c1cnn2-c1ccccc1 | 70.8 | 8.2 | – | – | – | – | – | –
CCCCCCCCNc1nc(Cl)nc(NCc2ccco2)n1 | · | 11 | – | – | – | – | – | –
CCCC(=O)Nc1nnc(SCC)s1 | · | 8.5 | – | – | – | – | – | –
O=C(Nc1ccccn1)c1cccc(S(=O)(=O)N2CCCc3ccccc32)c1 | – | – | · | · | – | – | · | ·
CCCC(=O)Nc1ccc2c(c1)OC[C@@H](C)N(C(=O)CC1CC1)C[C@@H](C)[C@H](OC)CN(C)C2=O | – | · | · | · | · | · | · | ·
NC(=S)N/N=C/c1cn(-c2ccccc2)nc1-c1cccnc1 | · | 8.2 | – | – | – | – | – | –
CC(=O)c1ccc(NC(=S)NCCc2cccc(Cl)c2)cc1 | · | 8.0 | – | – | – | – | – | 10.7
NC(=O)c1ncn([C@@H]2O[C@H](CNCc3cc(Br)ccc3OCc3ccccc3)[C@@H](O)[C@H]2O)n1 | – | 15.6 | · | · | – | – | – | –
CSc1ccccc1C(=O)Nc1cccc(N(C)S(C)(=O)=O)c1 | – | – | – | – | – | – | · | ·
COc1ccc(/C=C2\COc3ccccc3C2=O)c(OC)c1 | 63 | 8.9 | – | – | – | – | – | 5.2
C[C@H]1CN([C@@H](C)CO)C(=O)CCCn2cc(nn2)CO[C@@H]1CN(C)C(=O)c1ccc(N2CCN(C)CC2)cc1 | – | 8.2 | · | · | · | – | – | –
COc1cccc(NC(=O)CCC2CCN(C(=O)C3CC=CCC3)CC2)c1 (stereo unspecified) | – | 8.0 | – | – | – | – | – | –
CCNc1nc(NCC)nc(SCCOc2ccc(C)cc2)n1 | · | 9.6 | – | – | – | · | – | –

High-throughput results as filed in PubChem BioAssay.
